About 83,000 compounds went through this panel and 20% of them were active in at least one assay; those are over-represented in the sample as a whole.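 Values shown are percent growth following 48 h exposure of cells in 96-well plates to a single concentration of compound; below 10 was considered active.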 Calls of active or inactive are those of the source.
What follows are molecules tested on MDA-MB-468 breast (assay: NCI-60 one-dose screen, 48 h (100 = growth as untreated, 0 = no growth, -100 = all killed)). Settings: 10 µM unless noted.
In the case of `CSc1nc2c(c(=O)n1C)C(c1ccccc1)C1=C(N2)/C(=C/c2ccccc2)CCC1` (stereo not given), the growth is reported as 34.7% (inactive).
`C/C(=N\NC(=S)N1CC2CCC(CC2)C1)c1ccccn1` was tested, and the growth was -14.9% (active).
For `CCCNc1nc2ccccc2c2c1S(=O)(=O)c1ccc(Cl)cc1C2=O`, the growth was 3.32% (active).
With `CC(=O)c1sc(-c2ccccc2)cc1N` the growth was 91.7% (inactive).
With `Cc1cc(N2CCN(CCNc3ccnc4cc(Cl)ccc34)CC2)nc(N2CCOCC2)n1` the growth was 24.3% (inactive).
With `COc1ccc(C2CC(c3cccc(Nc4ccnc5cc(Cl)ccc45)c3)=NN2c2ccccc2)cc1` (stereo not given) the growth was 63.3% (inactive).
In the case of `Cc1ccc(C(=O)Nc2cccc(C(F)(F)F)c2)cc1Nc1nc(-c2cnccn2)nc2c1cnn2C`, the growth is reported as 104% (inactive).
With `COc1cc(/C=C2\C=C(c3ccccc3)N(CCc3ccccc3)C2=O)cc(OC)c1OC` the growth was 89.2% (inactive).
For `C1=CN2CC(c3ccccc3)=NNC2c2ccccc21` (stereo not given), the growth was 82.5% (inactive).
With `Cc1c(CC(=O)Nc2ccccc2)nnn1-c1ccccc1` the growth was 117% (inactive).
`CCOC(=O)c1[nH]c(=O)c2c(C)nc(-c3ccccc3)cc2c1O` was tested, and the growth was 92.9% (inactive).
`COc1ccc(N/N=C/c2cn(-c3ccc(C(=O)O)cc3)nc2-c2cc3ccccc3oc2=O)cc1` was tested, and the growth was 107% (inactive).
For `CCN(CC)CCOc1nc2ccc(OC)cc2c2c1-c1ccc(OC)cc1C2=O`, the growth was 51.9% (inactive).
With `CC(C)CCC[C@@H](C)[C@H]1CC[C@H]2[C@@H](Nc3ccc(O)cc3)CCC[C@]12C` the growth was -13.8% (active).
In the case of `N#Cc1c(N2CCOCC2)nc2sc3cc(Cl)ccc3n2c1=N`, the growth is reported as 15.8% (inactive).

Reference: PubChem BioAssay (NCI)
